# Shown are actives, neighbours in structure and some others; about 12% of the full set was active somewhere.
# BAZ2B inh: blocks human BAZ2B; Q9UIF8; AlphaScreen BAZ2B-H3K14Ac peptide displacement; Potency, µM (series often up to 114 µM), for the others: at the top dose activity change, negative = inhibition, most hits filed as inhibitors; 4.4% of 360,000 active; note: potency is the fitted concentration of half-maximal effect; % is set by controls: 0 for no effect and ±100 for the full control effect; nearly all actives have a fitted effect of over 60% in size
#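 BAZ2B (50 nM) with biotin-H3(5-23)K14Ac peptide (50 nM) in PBS pH 7.4, 0.01% Tween-20, preformed 30 min, then compound 30 min at room temperature; top concentration 110uM. AlphaScreen streptavidin donor/nickel chelate acceptor beads (10 ug/mL final), 20 min dark, signal read.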
# JMJD2A Tudor inh: JMJD2A Tudor domain (human) inhibition; O75164; AlphaScreen JMJD2A-Tudor / H3K4me3 peptide binding; Potency, µM (titrated, usually from 114 µM), inactives show at the top dose activity change, negative = inhibition, most hits filed as inhibitors; 4.4% of 390,000 active; note: potency is the fitted concentration of half-maximal effect; % is set by controls: 0 for no effect and ±100 for the full control effect; nearly all actives have a fitted effect of over 50% in size
# PLK1 PBD inh: PLK1 (human) polo-box domain binding inhibition; P53350; Plk1 PBD binding of FITC phosphopeptide, fluorescence polarization; 2.8% of 360,000 active; Potency, µM, for the others: max response, negative = inhibition, most hits filed as inhibitors; note: potency is the fitted concentration of half-maximal effect; series mostly up to about 57 µM; % is set by controls: 0 for no effect and ±100 for the full control effect; nearly all actives have a fitted effect of over 65% in size
# HP1b chromo inh: blocks HP1-beta chromodomain binding to methylated histone tails | P83916 | AlphaScreen HP1-beta / biotin-H3K9me3 peptide binding | Potency, µM (series often up to 114 µM), for inactives: top-dose activity change, negative = inhibition, most hits filed as inhibitors | 0.56% of 390,000 active | AID 540317; note: potency is the fitted concentration of half-maximal effect; nearly all actives have a fitted effect of over 70% in size
# Target sequence (P83916 whole entry, looked up): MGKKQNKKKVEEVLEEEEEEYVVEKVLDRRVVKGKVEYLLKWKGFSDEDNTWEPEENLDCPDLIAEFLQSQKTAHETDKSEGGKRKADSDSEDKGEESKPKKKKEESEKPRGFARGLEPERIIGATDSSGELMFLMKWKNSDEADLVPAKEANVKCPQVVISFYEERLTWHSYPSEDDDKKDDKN
#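 Compound inhibition of the preformed complex between 50 nM HP1-beta and 50 nM biotinylated H3K9me3 peptide was read by AlphaScreen. Buffer was PBS pH 7.4 with 0.01% Tween-20. Incubations ran 30 min at room temperature, with 10 ug/mL donor/acceptor beads.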
# PI5P4Ka inh: blocks human PI5P4K alpha kinase activity | 1.2% of 330,000 active | AID 652105 | PI5P4Kalpha enzyme, ADP-Glo luminescence, 60 min; hits give low values | max response, % | P48426; active = max response of -50% or lower; inconclusive = between -30% and -50%; inactive = -30% or higher; note: value at the top dose of about 77 µM; % is set by controls: 0 for no effect and ±100 for the full control effect
#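 ADP-Glo luminescence end-point after a 60 min room-temperature kinase reaction. PI5P4Kalpha and substrate in HEPES pH 7.4 buffer with EGTA, 0.1% CHAPS and 5% DMSO; ATP at 5 microM final.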
# G9a inh: G9a (human) methyltransferase inhibition; Q96KQ7; G9a H3K9 monomethylation, AlphaScreen, 2 h; 8.8% of 350,000 active; AID 504332; Potency, µM (highest dose often 102 µM), for the others: at the top dose activity, negative = inhibition, usual class: inhibitors; note: potency is the fitted concentration of half-maximal effect; % is set by controls: 0 for no effect and ±100 for the full control effect; nearly all actives have a fitted effect of over 75% in size
# Target sequence (Q96KQ7 913-1193 limits assumed): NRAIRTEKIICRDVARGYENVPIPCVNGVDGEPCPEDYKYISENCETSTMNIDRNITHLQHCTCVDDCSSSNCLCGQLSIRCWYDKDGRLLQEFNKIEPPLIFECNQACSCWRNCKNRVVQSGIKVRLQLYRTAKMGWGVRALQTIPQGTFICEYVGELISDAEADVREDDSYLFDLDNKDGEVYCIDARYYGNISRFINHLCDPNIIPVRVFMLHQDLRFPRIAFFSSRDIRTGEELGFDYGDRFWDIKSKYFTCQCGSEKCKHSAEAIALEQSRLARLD
#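 AlphaScreen detection with an anti-monomethyl H3K9 antibody quantified product after a 2 h room-temperature reaction containing 500 nM biotinylated H3K9 peptide, 20 µM SAM and 20 nM enzyme, which had been preincubated 15 min with compound.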
# Active calls of the source: *; ? = inconclusive; / = no result given; [ ] = remark or other dose. Unless noted, calls come from the whole dose curve; as a rule, active = well fitted curve in the direction sought with a large enough effect; inconclusive = small, poorly fitted or top-dose-only effect, or another doubt; inactive = no such curve, though single readings can be large; an effect the other way counts as inactive or inconclusive.
SMILES,BAZ2B inh,JMJD2A Tudor inh,PLK1 PBD inh,HP1b chromo inh,PI5P4Ka inh,G9a inh
CCc1noc(C)c1C(=O)NNC(=O)COc1ccc(C)cc1,-3%,-9%,5%,56%,5,-3%[0.501 µM]
CN1OC[C@@H]2CN(C(=O)C(C)(C)C)[C@H](c3cccc(Oc4ccccc4)c3)C[C@@H]21,/,/,-1%,/,3,/
C#CCOCCOCCOCCNc1nc(N2CCN(C(=O)[C@H](CCCCN)n3cc(CN)nn3)CC2)nc(N2CCN(C(=O)[C@H](CCC(=O)O)n3cc([C@@H](N)CCCCN)nn3)CC2)n1,/,89µM*,4%,32%,-2,/
CNc1nc(-c2cccnc2)nc2ccccc12,/,/,/,/,/,0%[0.501 µM]
CC(C)CCC(CCN1CCOCC1)c1ccc2c(c1)OCO2 (stereo not drawn),?,3.2µM*,1%,-52%,/,45µM*
O=S(=O)(Nc1ccc(O)c2ccccc12)c1cccs1,-33%,13µM*,12µM*,45µM*,-27,7.1µM*
Cc1ccc(-n2c3nc(=O)[nH]c(=O)c-3cc3cc([N+](=O)[O-])ccc32)cc1,0%,-18%,17µM*,-1%,-12,?
Cc1ccc(Cc2cnc(N3C(=N)SC(c4ccccc4)C3=O)s2)cc1 (stereo not drawn),-4%,?,-7%,14%,-73*,2%
COc1ccc2[nH]c(=O)c(CN(C(=O)c3cccc(Cl)c3)c3ccccc3C)cc2c1,0%,-22%,/,17%,/,-39%[59 µM]
COc1cc(C=O)ccc1OCc1cn(CC(=O)c2ccc(O)cc2)nn1,/,-30%,-25%,8%,-19,/
O=S(=O)(NN=C(c1ccccc1)c1ccccc1)c1ccccc1,/,/,-2%,/,1,/
COc1ccccc1CNC(=O)COC(=O)c1cc(-c2ccco2)nc2ccccc12,40µM*,20µM*,?,?,/,13µM*
O=C(Nc1ccc(Cl)cc1)Nn1cnnc1,-11%,-16%,7%,37%,2,/
O=C1CCN(N=Nc2cccc(Cl)c2)N1,?,/,/,/,/,0.79µM*
Cc1ccccc1C(=O)NCC(=O)NNC(=S)NC(=O)c1ccccc1C,-2%,?,-8%,40%,-11,10µM*
COc1cccc(C(=O)c2sc(Nc3ccc(C)cc3C)c(S(=O)(=O)c3ccccc3)c2N)c1,-30%,-20%,/,22%,/,-5%[59 µM]
Cc1ccc(NC(=O)Cn2c(CCC(=O)O)ccc2-c2cccs2)cc1,?,-7%,-10%,11%,/,-33%[59 µM]
Cc1ccc(C2=NN(CCC(=O)NCCCN3CCOCC3)C(=O)CC2)cc1,-3%,-20%,-21%,16%,1,24%[59 µM]
Clc1ccc(-c2csc(N/N=C/c3ccc4c(c3)OCO4)n2)cc1,-10%,-25%,-6%,14%,-27,40µM*
COCc1ccc(CN2CCCC(C(=O)Nc3ccc(-c4cccc(OC)c4)cc3)C2)o1 (stereo not drawn),?,-34%,-9%,27%,3,?
O=C1CC(N2CCN(S(=O)(=O)c3ccccc3F)CC2)C(=O)N1c1ccccc1F (stereo not drawn),/,16µM*,6%,?,-2,/
Cc1ccc2c(c1)nnn2C1CCN(CC(=O)c2ccc(Cl)cc2)CC1,-19%,-15%,-17%,13%,-4,45µM*
CC(=O)c1ccc(N2C(=NC(=O)C3CCCO3)SC3CS(=O)(=O)CC32)cc1 (stereo not drawn),-2%,-7%,-5%,46%,-5,-2%
CC(C)[C@@H]1NC(=O)c2cc([N+](=O)[O-])cc(I)c2OCC[C@@H](C(N)=O)NC(=O)[C@H](CCC(=O)O)NC1=O,?,-15%,-1%,29%,-5,45µM*
Cc1ccc2[nH]c(CSc3nnc(NC(=O)COc4ccccc4C)s3)cc(=O)c2c1,12%,-3%,/,13%[57 µM],/,-10%[59 µM]
O=C(/C=C/c1ccco1)NCCCN1CCN(CCCNC(=O)/C=C/c2ccco2)CC1,-3%,-29%,-5%,9%,-15,-6%[59 µM]
CCOC(=O)C1=C(Cc2ccc(C)cc2)C(=O)c2ccccc2C1=O,22µM*,/,/,/,/,8.9µM*
